From PubChem BioAssay (NCATS)
Records with an inconclusive call do not appear. Where a call stands in place of a potency, no number is given. Active and inactive are the calls of the source. Unless noted, the call rests on the fitted dose curve; in most records, active means well fitted curve in the direction sought with a large enough effect; inconclusive means small, poorly fitted or top-dose-only effect, or another doubt; inactive means no such curve, though single readings can be large; an effect the other way counts as inactive or inconclusive.

Columns and labels:
[1] = Primary qHTS for small molecule stabilizers of the endoplasmic reticulum resident proteome: Secreted ER Calcium Modulated Protein (SERCaMP) assay (AID 1508630)
Summary of the method: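 The SH-SY5Y reporter protocol was run at 3 concentrations up to 38.3 uM (primary) or 11 concentrations (follow-up): 16 h compound, 100 nM thapsigargin for 4 h, then extracellular luciferase luminescence.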

[2] = tested on: Zika virus NS2B-NS3 protease (linked construct); test: Primary screen NINDS Rhodamine qHTS for Zika virus inhibitors (AID 1347160); further: nearly all actives have a fitted effect of over 55% in size; further: potency means the concentration at half of the fitted maximal effect
Summary of the method: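 Each compound, titrated, sat 15 min with 25 nM linked protease before 1.5 microM Rhodamine110 substrate went in. Fluorescence gain over the next 15 min, in pH 8.0 Tris with Tween 20, gave Hill-fitted curves.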

[3] = OV-KATE Cancer Cell Toxicity qHTS against the NCATS CANVASS Library (AID 1347345); further: potency means the concentration at half of the fitted maximal effect
Summary of the method: (§1)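 In this cytotoxicity screen, 1000 cells per well rested 4 hours, then received compound (11 concentrations) for a 72-hour incubation; an ATP-dependent luminescent signal (CellTiter-Glo) was the endpoint.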

[4] = OV-SAHO Cancer Cell Toxicity qHTS against the NCATS CANVASS Library (AID 1347348); further: nearly all actives have a fitted effect of over 55% in size; further: potency means the concentration at half of the fitted maximal effect
Summary of the method: as §1

[5] = COV-362 Cancer Cell Toxicity qHTS against the NCATS CANVASS Library (AID 1347352); further: potency means the concentration at half of the fitted maximal effect
Summary of the method: (§2)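 Using an ATP-based luminescent reagent after three days of treatment, toxicity is scored across an eleven-concentration range in wells holding 1000 cells each.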

[6] = UWB1.289-WTBRCA1 Cancer Cell Toxicity qHTS against the NCATS CANVASS Library (AID 1347354); further: potency means the concentration at half of the fitted maximal effect
Summary of the method: as §2

[7] = HEK293 24hr Apoptosis Induction qHTS against the NCATS CANVASS Library (AID 1347359); further: potency means the concentration at half of the fitted maximal effect
Summary of the method: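 HEK293 cells (500/well, DMEM + 10% FBS) were exposed to compounds in an 11-point series for 24 hours at 37 degrees C, then caspase-3/7 activity was read by Caspase-Glo DEVD luciferase luminescence after 15 min.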

[8] = HEK293 12hr Apoptosis Induction qHTS against the NCATS CANVASS Library (AID 1347361); further: potency means the concentration at half of the fitted maximal effect
Summary of the method: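 500 HEK293 cells/well; cpds pin-transferred, 11-pt conc series; 12 h, 37 degrees C/5% CO2; Caspase-Glo 3/7 added, 15 min RT dark; luminescence.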

[9] = tested on: NAD(P)H diaphorase (Clostridium kluyveri); test: Diaphorse counterscreen qHTS: Assay Interference Panel against the NCATS CANVASS Library (AID 1347362)
Summary of the method: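 Clostridium kluyveri diaphorase in PBS with 0.01% Tween-20 was preincubated 15 min at room temperature in the dark with compounds (11-point series). Resorufin fluorescence (ex 525/20, em 598/25) was read 5 min after adding resazurin/NADH.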

[10] = molecular target: Luciferin 4-monooxygenase (Photinus pyralis) (UniProt P08659); test: Firefly luciferase counterscreen qHTS: Assay Interference Panel against the NCATS CANVASS Library (AID 1347363)
Luciferin 4-monooxygenase (Photinus pyralis), sequence (P08659 whole entry, looked up): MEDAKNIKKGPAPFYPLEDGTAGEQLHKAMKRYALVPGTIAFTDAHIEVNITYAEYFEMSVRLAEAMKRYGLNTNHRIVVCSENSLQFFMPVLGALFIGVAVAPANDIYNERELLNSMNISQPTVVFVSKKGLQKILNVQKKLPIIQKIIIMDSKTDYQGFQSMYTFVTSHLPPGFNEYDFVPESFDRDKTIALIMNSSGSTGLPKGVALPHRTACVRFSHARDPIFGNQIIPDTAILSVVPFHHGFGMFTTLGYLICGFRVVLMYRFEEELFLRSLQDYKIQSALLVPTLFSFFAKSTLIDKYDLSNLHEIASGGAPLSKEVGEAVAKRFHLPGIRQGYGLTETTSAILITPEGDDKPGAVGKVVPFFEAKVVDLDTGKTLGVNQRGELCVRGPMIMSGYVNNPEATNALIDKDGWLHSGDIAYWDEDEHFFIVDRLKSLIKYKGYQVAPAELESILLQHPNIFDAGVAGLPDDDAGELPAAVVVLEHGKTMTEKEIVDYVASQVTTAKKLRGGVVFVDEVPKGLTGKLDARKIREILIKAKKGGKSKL
Summary of the method: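 Purified P. pyralis luciferase was added to compounds (11-point series) preincubated 15 min at room temperature with substrate containing 0.013 mM D-luciferin and 0.013 mM ATP; luminescence was read after 5 min.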

[11] = qHTS Assay for Lipid Storage Modulators (AID 1519; calls by dose curve); settings: Drosophila S3 cells, BODIPY lipid droplet/cell ratio, laser cytometry, cells loaded with oleic acid; for activity change, negative = inhibition: at 57.5 µM (top of the series)
Summary of the method: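 Cells seeded at 5,000 per well were treated with compounds over a concentration series and loaded with oleic acid (400 uM, as added). Lipid droplet fluorescence (488 nm excitation, 500-530 nm channel) was read by laser-scanning cytometry and normalized to 20 uM Triacsin C.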

[12] = molecular target: DNA dC->dU-editing enzyme APOBEC-3G (Homo sapiens) (UniProt Q9HC16); test: qHTS for inhibitors of Vif-A3G interactions: Validation (AID 588379)
DNA dC->dU-editing enzyme APOBEC-3G (Homo sapiens), sequence (Q9HC16 whole entry, looked up): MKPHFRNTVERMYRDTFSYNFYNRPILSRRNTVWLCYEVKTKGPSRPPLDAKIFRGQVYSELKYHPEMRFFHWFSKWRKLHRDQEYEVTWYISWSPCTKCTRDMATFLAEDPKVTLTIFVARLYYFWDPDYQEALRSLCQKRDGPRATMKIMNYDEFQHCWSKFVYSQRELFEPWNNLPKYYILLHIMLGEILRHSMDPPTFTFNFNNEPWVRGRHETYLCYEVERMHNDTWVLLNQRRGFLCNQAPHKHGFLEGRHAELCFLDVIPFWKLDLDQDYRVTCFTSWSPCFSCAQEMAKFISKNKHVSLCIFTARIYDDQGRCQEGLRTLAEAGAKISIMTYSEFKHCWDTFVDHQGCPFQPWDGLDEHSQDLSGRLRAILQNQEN
Summary of the method: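 Yellow fluorescence (Ex 488, Em 500-530) of Vif-coexpressing HeLa A3G-eYFP cells, scanned by Acumen cytometer, reports blocked A3G degradation. Cells plated at 700/well overnight at 37 deg C before compound addition, then a further overnight compound incubation at 37 deg C.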

[13] = molecular target: Glucocorticoid receptor (Homo sapiens) (UniProt P04150); test: GR-GFP Redistribution (AID 450;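 active means compounds whose dose series gives a full or clear partial fitted curve of increased nuclear translocation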; further: potency means the concentration at half of the fitted maximal effect); settings: U2OS GR-GFP nuclear translocation, laser cytometry, 2 h
Glucocorticoid receptor (Homo sapiens), sequence (P04150 whole entry, looked up, the tested form may be a part): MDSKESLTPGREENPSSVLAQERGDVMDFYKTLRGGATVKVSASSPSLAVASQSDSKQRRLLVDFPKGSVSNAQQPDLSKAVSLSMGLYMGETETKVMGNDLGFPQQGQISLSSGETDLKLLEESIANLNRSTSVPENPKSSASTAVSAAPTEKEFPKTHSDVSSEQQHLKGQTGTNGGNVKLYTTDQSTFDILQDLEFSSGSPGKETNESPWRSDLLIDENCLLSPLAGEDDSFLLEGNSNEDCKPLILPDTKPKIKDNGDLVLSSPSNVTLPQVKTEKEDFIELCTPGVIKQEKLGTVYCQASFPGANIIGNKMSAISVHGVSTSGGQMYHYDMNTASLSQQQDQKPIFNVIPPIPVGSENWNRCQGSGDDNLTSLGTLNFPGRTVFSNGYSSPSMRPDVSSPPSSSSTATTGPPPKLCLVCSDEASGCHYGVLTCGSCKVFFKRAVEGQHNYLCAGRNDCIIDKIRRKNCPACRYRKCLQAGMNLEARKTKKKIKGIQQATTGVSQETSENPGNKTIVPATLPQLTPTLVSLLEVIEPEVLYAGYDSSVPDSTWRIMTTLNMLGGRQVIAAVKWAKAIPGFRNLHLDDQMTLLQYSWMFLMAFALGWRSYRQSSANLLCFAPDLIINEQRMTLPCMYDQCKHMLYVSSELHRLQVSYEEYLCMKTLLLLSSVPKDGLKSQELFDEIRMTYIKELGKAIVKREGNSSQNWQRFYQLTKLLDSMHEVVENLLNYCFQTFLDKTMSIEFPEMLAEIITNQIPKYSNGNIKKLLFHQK

[14] = molecular target: Glucocorticoid receptor (Homo sapiens) (UniProt P04150); test: GR-EFC Redistribution (AID 451; calls by dose curve; further: potency means the concentration at half of the fitted maximal effect); settings: CHO-K1 GR-EFC translocation, beta-gal luminescence, 2 h
Summary of the method: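 CHO-K1 cells stably expressing nuclear-localized β-gal enzyme acceptor and GR fused C-terminally to the enzyme donor fragment; ligand-driven nuclear translocation restores β-gal by complementation. Compounds titrated up to 46 uM final, 2 h at 37 °C; luminescence read.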

[15] = molecular target: Mitogen-activated protein kinase 10 (Mus musculus) (UniProt Q61831); test: JNK3 AlphaScreen Assay (AID 530; active means well fitted curve in either direction with a large enough effect, not every such curve was filed as active;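 further: kinase came from lysate of stimulated human HepG2 cells; signal reports phosphorylation of biotinylated GST-cJun 1-79 at Ser73 with 10 µM ATP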)
Summary of the method: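 Biotinylated GST-cJun(1-79) served as substrate for JNK3 in HepG2 lysates stimulated with IL-1beta and TNF-alpha. ATP was 10 uM final, pH 7.6. Ser73 phosphorylation was quantified by AlphaScreen (680 nm excitation).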

[16] = molecular target: 3',5'-cyclic-AMP phosphodiesterase 4B (Homo sapiens) (UniProt Q07343); test: qHTS Assay for Inhibitors of PDE-IV (AID 607; active means well fitted activation curve with a large enough effect in the main read-out, with a control signal flat, not every such curve was filed as active)
3',5'-cyclic-AMP phosphodiesterase 4B (Homo sapiens), sequence (Q07343 whole entry, looked up): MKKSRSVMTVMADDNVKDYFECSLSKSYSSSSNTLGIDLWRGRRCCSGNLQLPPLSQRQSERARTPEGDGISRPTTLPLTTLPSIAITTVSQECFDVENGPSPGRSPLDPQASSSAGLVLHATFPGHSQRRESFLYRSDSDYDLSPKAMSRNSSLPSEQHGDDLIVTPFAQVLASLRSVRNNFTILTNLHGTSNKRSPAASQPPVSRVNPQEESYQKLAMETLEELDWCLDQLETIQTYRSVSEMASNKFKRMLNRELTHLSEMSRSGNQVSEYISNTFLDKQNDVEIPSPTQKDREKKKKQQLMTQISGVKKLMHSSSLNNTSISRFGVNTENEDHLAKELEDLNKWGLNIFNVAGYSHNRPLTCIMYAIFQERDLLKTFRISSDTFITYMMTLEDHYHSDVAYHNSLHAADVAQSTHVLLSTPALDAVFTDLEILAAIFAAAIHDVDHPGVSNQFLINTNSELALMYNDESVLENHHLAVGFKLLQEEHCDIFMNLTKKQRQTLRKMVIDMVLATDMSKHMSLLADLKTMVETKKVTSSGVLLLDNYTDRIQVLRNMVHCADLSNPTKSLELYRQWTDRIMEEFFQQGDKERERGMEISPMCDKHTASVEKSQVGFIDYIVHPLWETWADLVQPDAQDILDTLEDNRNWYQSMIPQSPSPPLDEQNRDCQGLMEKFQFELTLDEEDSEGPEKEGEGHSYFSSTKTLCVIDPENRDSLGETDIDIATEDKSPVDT
Summary of the method: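 HEK293 ACTOne cells with CNG channel (1000/well), endogenous PDE4; membrane potential dye, compounds up to 22.9 uM final. Fluorescence Ex 535/Em 590; RO 20-1724 (100 uM final) as reference.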

[17] = molecular target: Ubiquitin carboxyl-terminal hydrolase 1 (Homo sapiens) (UniProt O94782); test: Inhibitors of USP1/UAF1: Pilot qHTS (AID 504865);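 further: rhodamine fluorescence freed from ubiquitin-rhodamine substrate followed over time; top concentration of the series differs between compounds; nearly all actives have a fitted effect of over 35% in size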
Ubiquitin carboxyl-terminal hydrolase 1 (Homo sapiens), sequence (O94782 whole entry, looked up): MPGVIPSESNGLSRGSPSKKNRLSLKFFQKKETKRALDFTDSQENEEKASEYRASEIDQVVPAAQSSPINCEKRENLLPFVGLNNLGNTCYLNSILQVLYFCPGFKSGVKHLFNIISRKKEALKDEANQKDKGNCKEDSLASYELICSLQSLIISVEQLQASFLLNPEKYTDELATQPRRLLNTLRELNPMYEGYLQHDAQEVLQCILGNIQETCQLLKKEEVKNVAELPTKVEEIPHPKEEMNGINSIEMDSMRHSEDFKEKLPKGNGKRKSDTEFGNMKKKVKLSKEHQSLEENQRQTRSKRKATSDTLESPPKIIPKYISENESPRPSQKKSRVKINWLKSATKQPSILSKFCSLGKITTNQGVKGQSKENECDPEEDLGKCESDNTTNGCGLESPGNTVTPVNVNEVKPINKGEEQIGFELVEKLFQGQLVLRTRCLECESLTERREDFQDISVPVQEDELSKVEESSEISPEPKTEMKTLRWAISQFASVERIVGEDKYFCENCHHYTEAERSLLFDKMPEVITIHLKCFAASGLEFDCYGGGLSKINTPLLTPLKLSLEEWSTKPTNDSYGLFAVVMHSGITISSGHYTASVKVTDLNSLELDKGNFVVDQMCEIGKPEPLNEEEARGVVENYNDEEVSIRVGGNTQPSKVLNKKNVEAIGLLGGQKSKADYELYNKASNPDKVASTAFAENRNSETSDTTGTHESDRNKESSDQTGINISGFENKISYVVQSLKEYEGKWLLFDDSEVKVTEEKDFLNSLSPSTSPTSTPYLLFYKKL
Summary of the method: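 1nM USP1/UAF1 + cpd, 15 min RT; start w/ Ub-Rho 150nM final; kinetic FL 480/540 nm, 6 reads q60 s. Buffer 50mM HEPES pH 7.8, 0.5mM EDTA, 1mM TCEP, 0.01% Tween-20, 0.1 mg/ml BSA.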

[18] = molecular target: Cytochrome P450 1A2 (Homo sapiens) (UniProt P05177); test: p450-cyp1a2 (AID 410; calls by dose curve)
Cytochrome P450 1A2 (Homo sapiens), sequence (P05177 whole entry, looked up): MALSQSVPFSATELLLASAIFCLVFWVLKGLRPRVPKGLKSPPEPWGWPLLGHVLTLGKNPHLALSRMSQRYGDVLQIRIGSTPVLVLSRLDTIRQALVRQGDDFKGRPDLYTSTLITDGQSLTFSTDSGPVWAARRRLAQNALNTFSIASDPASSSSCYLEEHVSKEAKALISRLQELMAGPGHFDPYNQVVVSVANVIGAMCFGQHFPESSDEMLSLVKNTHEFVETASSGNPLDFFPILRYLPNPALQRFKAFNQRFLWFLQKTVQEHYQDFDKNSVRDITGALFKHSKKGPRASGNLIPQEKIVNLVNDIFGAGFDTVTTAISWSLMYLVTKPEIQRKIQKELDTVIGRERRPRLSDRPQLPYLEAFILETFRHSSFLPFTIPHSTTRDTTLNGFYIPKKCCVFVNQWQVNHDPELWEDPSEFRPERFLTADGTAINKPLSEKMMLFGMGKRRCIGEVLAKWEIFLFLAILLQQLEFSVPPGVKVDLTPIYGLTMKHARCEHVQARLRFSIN
Summary of the method: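 Read-out is luminescence from luciferin produced by CYP1A2 demethylation of Luciferin-ME (100uM, at Km). Detection reagent stopped the 60 min NADPH-dependent reaction; signals were normalized to 57 uM furafylline.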

[19] = measured here: cell count channel max response
[20] = measured here: lipid channel max response

**Q.** Which Potency [1] does the source give for `CCCN(C/C=C/I)C1CCc2ccc(O)cc2C1` (centres undefined) here?
**A.** The Potency was “inactive”.

**Q.** With `CC(=O)C1CCC2C3CCC4CC(C)(O)CCC4(C)C3CCC12C` (centres undefined) as the compound, how does the Potency [1] read?
**A.** The Potency was “inactive”.

**Q.** With `CCCCC/C=C\C[C@@H](/C=C/C=C\C/C=C\CCCC(=O)O)OO` as the compound, how does the activity change, negative = inhibition [1] read?
**A.** The activity change, negative = inhibition was -39.3% [at 0.478 µM] (inactive).

**Q.** With `CC[C@@H]1CN2CC[C@@]3(O)C(=Nc4cccc(OC)c43)[C@@H]2C[C@@H]1/C(=C\OC)C(=O)OC` as the compound, how does the Potency [2] read?
**A.** The Potency was “inactive”.

**Q.** And the Potency [3]?
**A.** The Potency was “inactive”.

**Q.** And the Potency [4]?
**A.** Its Potency is “inactive”.

**Q.** And the Potency [5]?
**A.** Its Potency is “inactive”.

**Q.** What about the Potency [6] of the same compound?
**A.** Its Potency is “inactive”.

**Q.** And the Potency [7]?
**A.** Its Potency is “inactive”.

**Q.** What about the Potency [8] of the same compound?
**A.** The Potency was “inactive”.

**Q.** What about the outcome [9] of the same compound?
**A.** The outcome was “inactive”.

**Q.** What about the outcome [10] of the same compound?
**A.** Its outcome is “inactive”.

**Q.** Which Potency [1] does the source give for `C[C@]12CC[C@H]3[C@@H](C[C@H](F)C4=CC(=O)CC[C@@]43C)[C@@H]1CC[C@@H]2O` here?
**A.** Its Potency is “inactive”.

**Q.** Which Potency [1] does the source give for `CC1CC2CCC(O2)C(C)C(=O)OC(C)CC2CCC(O2)C(C)C(=O)OC(C)CC2CCC(O2)C(C)C(=O)OC(C)CC2CCC(O2)C(C)C(=O)O1` (centres undefined) here?
**A.** The Potency was “inactive”.

**Q.** Which Potency [2] does the source give for `CCN1C[C@]2(C)CC[C@H](O)[C@]34C1C(C[C@H]23)[C@@]12CC[C@H](CC14)[C@](O)(COC(=O)c1ccc(OC)c(OC)c1)[C@H]2O` (some centres undefined) here?
**A.** Its Potency is “inactive”.

**Q.** And the Potency [3]?
**A.** The Potency was “inactive”.

**Q.** What about the Potency [4] of the same compound?
**A.** Its Potency is “inactive”.

**Q.** What about the Potency [5] of the same compound?
**A.** The Potency was “inactive”.

**Q.** And the Potency [6]?
**A.** Its Potency is “inactive”.

**Q.** And the Potency [7]?
**A.** Its Potency is “inactive”.

**Q.** And the Potency [8]?
**A.** Its Potency is “inactive”.

**Q.** And the outcome [9]?
**A.** Its outcome is “inactive”.

**Q.** And the outcome [10]?
**A.** Its outcome is “inactive”.

**Q.** Which Potency [1] does the source give for `CO[C@@H]1C[C@@H](C[C@H]2CC[C@H](C)[C@@H]([C@@H](C)C(=O)O)O2)O[C@]2(O[C@](C)([C@H]3CC[C@@](C)(C4OC([C@H]5O[C@@](O)(CO)[C@H](C)C[C@@H]5C)C[C@@H]4C)O3)C[C@H]2C)[C@@H]1C` (some centres undefined) here?
**A.** The Potency was “inactive”.

**Q.** Which activity change, negative = inhibition [11] does the source give for `C=C(C)[C@H]1C2C(=O)O[C@H]1[C@H]1OC(=O)[C@@]34O[C@@H]3C[C@]2(O)[C@@]14C` here?
**A.** The activity change, negative = inhibition was 2.82% (inactive).

**Q.** What about the max response [11, 19] of the same compound?
**A.** Its max response is 7.99%.

**Q.** And the max response [11, 20]?
**A.** Its max response is 11%.

**Q.** And the Potency [12]?
**A.** Its Potency is “inactive”.

**Q.** And the Potency [1]?
**A.** Its Potency is “inactive”.

**Q.** For `c1ccc2c3c([nH]c2c1)CNCC3`, which Potency [2] is on record?
**A.** Its Potency is “inactive”.

**Q.** What about the Potency [3] of the same compound?
**A.** The Potency was “inactive”.

**Q.** And the Potency [4]?
**A.** Its Potency is “inactive”.

**Q.** And the Potency [5]?
**A.** The Potency was “inactive”.

**Q.** And the Potency [6]?
**A.** Its Potency is “inactive”.

**Q.** What about the Potency [7] of the same compound?
**A.** The Potency was “inactive”.

**Q.** What about the Potency [8] of the same compound?
**A.** Its Potency is “inactive”.

**Q.** What about the outcome [9] of the same compound?
**A.** Its outcome is “inactive”.

**Q.** And the outcome [10]?
**A.** The outcome was “inactive”.

**Q.** For `COC(=O)/C=C\C(=O)N[C@@H]1CC[C@@]2(O)[C@H]3Cc4ccc(O)c5c4[C@@]2(CCN3CC2CC2)[C@@H]1O5`, which Potency [13] is on record?
**A.** Its Potency is > 46 µM (inactive).

**Q.** What about the Potency [14] of the same compound?
**A.** Its Potency is > 46 µM (inactive).

**Q.** What about the outcome [15] of the same compound?
**A.** The outcome was “inactive”.

**Q.** And the Potency [16]?
**A.** The Potency was “inactive”.

**Q.** And the activity change, negative = inhibition [11]?
**A.** The activity change, negative = inhibition was -0.127% (inactive).

**Q.** What about the max response [11, 19] of the same compound?
**A.** The max response was -6.87%.

**Q.** What about the max response [11, 20] of the same compound?
**A.** Its max response is -10.5%.

**Q.** What about the Potency [17] of the same compound?
**A.** Its Potency is “inactive”.

**Q.** What about the Potency [12] of the same compound?
**A.** The Potency was “inactive”.

**Q.** What about the Potency [1] of the same compound?
**A.** The Potency was “inactive”.

**Q.** For `O[C@@H]1CCCN2C[C@@H](O)[C@@H](O)C12` (some centres undefined), which Potency [1] is on record?
**A.** Its Potency is “inactive”.

**Q.** Which results are given for `NC[C@H](CS(=O)(=O)O)c1ccc(Cl)cc1`?
**A.** Potency [18]: inactive; Potency [14]: > 46 µM (inactive); activity change, negative = inhibition [11]: 3.36% (inactive); max response [11, 19]: 7.7%; max response [11, 20]: 12%; Potency [1]: inactive

**Q.** What does the source list for `C[C@@H]1CC[C@@H](c2ccoc2)N2C[C@@]3(CC[C@@H]12)CS[C@@]1(CC[C@H]2[C@H](C)CC[C@@H](c4ccoc4)N2[C@@H]1O)C3`?
**A.** Potency [2]: 31.1 µM (active); Potency [3]: 7.47 µM (active); Potency [4]: 5.94 µM (active); Potency [5]: 7.47 µM (active); Potency [6]: 8.38 µM (active); Potency [7]: 10.5 µM (active); Potency [8]: 8.33 µM (active); outcome [9]: inactive; outcome [10]: inactive
